HT1080 IDH1KD tx – kills HT-1080 cells with IDH1 knockdown; HT-1080 IDH1 knockdown viability, ATP luminescence, 48 h; Potency, µM (top dose mostly 46.1 µM), for inactives: at the highest dose activity, negative = toxicity, hits mostly cytotoxic; 360,000 compounds, 2% hits; AID 686971;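 also: potency is read from the fitted curve at half-maximal effect; 0% = DMSO wells and -100% = cell-free medium wells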
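Cytotoxicity counter-line: IDH1KD HT-1080, 48 h, CellTiter-Glo. Curves classed by r2, magnitude and activity.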
KB-3-1 cytotox – KB-3-1 parental cell cytotoxicity; KB-3-1 viability, CellTiter-Glo ATP luminescence, 72 h; Potency, µM (series often up to 46.1 µM), hits mostly cytotoxic; 400,000 compounds, 1.4% hits; also: potency is read from the fitted curve at half-maximal effect; nearly all actives have a fitted effect of over 60% in size
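Viability of parental KB-3-1 cells, measured by CellTiter-Glo luminescence, followed a 72 h incubation at 37 °C with pinned compounds in phenol-red-free DMEM containing 10% FBS.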
KB-V1 cytotox – kills drug-selected multidrug resistant KB-V1 cells | KB-V1 MDR cells viability, CellTiter-Glo, 72 h | AID 1347076 | 400,000 compounds, 3.4% hits | Potency, µM (highest dose often 46.1 µM), actives largely listed as cytotoxic; also: potency is read from the fitted curve at half-maximal effect; nearly all actives have a fitted effect of over 60% in size
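Readout: CellTiter-Glo luminescence, 10 min after addition. Cells: KB-V1 MDR subline, 72 h at 37 degrees C with compound. Analysis: corrected, normalized data fitted to concentration-effect curves.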
HT1080-NT tox – kills 2HG-producing HT-1080-NT fibrosarcoma cells. Potency, µM (highest dose often 46.1 µM), for the others: at the highest dose activity, negative = less viability, actives largely listed as cytotoxic. 360,000 compounds, 1.6% hits. AID 686970. HT-1080-NT fibrosarcoma viability, CellTiter-Glo ATP luminescence, 48 h;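 also: NT is the 2HG producing partner of a matched IDH1 knockdown line; potency is read from the fitted curve at half-maximal effect; 0% = DMSO-treated cells and -100% = media-only wells without cells; nearly all actives have a fitted effect of over 55% in size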
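Viability of the 2HG-overproducing fibrosarcoma line after 48 hours of compound exposure at 37 degrees C was determined by luminescence with CellTiter-Glo, and concentration-effect curves were then fitted and categorized.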
IL-1B inflam inh – inhibitors of inflammasome signaling (IL-1 beta secretion) | AID 743279 | activity change, % at 57.5 µM | 360,000 compounds, 4.7% hits | THP-1 LPS/ATP IL-1B secretion, AlphaLISA, 16 h; active compounds read low; in the data active = activity change below about -50%; inconclusive = mostly about -30% to -49%
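THP-1 cells pretreated 1 hr with compounds (up to 57.5 uM final), then stimulated with LPS (250 ng/mL final) plus ATP (1.25 mM final); secreted IL-1B measured by AlphaLISA after 16 hr, decreased signal indicating inhibition.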
An asterisk follows results filed as active. This is a sample that favours compounds with a hit; in the whole collection about 8.8% have one here. Unless noted, calls follow the shape of the dose curve; as a rule, active = well fitted curve in the direction sought with a large enough effect; inconclusive = small, poorly fitted or top-dose-only effect, or another doubt; inactive = no such curve, though single readings can be large; an effect the other way counts as inactive or inconclusive. Unless noted, % is scaled to controls: 0 for no effect and ±100 for the full control effect.

What do the screens show for `COC(=O)[C@@]1(Cc2ccccc2)[C@@H]2C(=CC(=O)[C@H]2CC(=O)C(=O)N(C)C)CN1C(=O)c1ccccc1`?
HT1080 IDH1KD tx: 21µM*; KB-3-1 cytotox: 21µM*; KB-V1 cytotox: inactive; HT1080-NT tox: 16µM*; IL-1B inflam inh: -105*

How did COC(=O)C1=C(C)N(Cc2ccccc2)C(=NCCc2ccccn2)N[C@H]1c1cccc(F)c1 do in these assays?
HT1080 IDH1KD tx: 0%; KB-3-1 cytotox: inactive; KB-V1 cytotox: inactive; HT1080-NT tox: -12%; IL-1B inflam inh: -55*

What do the screens show for `O=C(CNC(=O)c1cccc(Cl)c1)NCCCSc1ccccc1`?
HT1080 IDH1KD tx: 3%; KB-3-1 cytotox: inactive; KB-V1 cytotox: inactive; HT1080-NT tox: 2%; IL-1B inflam inh: 1

What do the screens show for `CCc1cccc2c(C(=O)CN3C(=O)NC4(CCc5ccccc54)C3=O)c[nH]c12` (stereo not given)?
HT1080 IDH1KD tx: inconclusive; KB-3-1 cytotox: inconclusive; KB-V1 cytotox: inconclusive; HT1080-NT tox: inconclusive; IL-1B inflam inh: -58*

What do the screens show for `COc1ccc(CCNC(=O)c2c(O)nc3ccccn3c2=O)cc1OC`?
KB-3-1 cytotox: inactive; KB-V1 cytotox: 7.3µM*

What do the screens show for `CCc1cc(C(=O)N2CCCC(C(=O)c3cccc4ccccc34)C2)n(C)n1` (stereo not given)?
HT1080 IDH1KD tx: -18%; KB-3-1 cytotox: 21µM*; KB-V1 cytotox: 5.2µM*; HT1080-NT tox: -5%; IL-1B inflam inh: -14

What do the screens show for `CN(C)CCCN(C(=O)c1ccc(S(=O)(=O)N2CCc3ccccc3C2)cc1)c1nc2c(F)cccc2s1`?
HT1080 IDH1KD tx: -12%; KB-3-1 cytotox: inactive; KB-V1 cytotox: inactive; HT1080-NT tox: -7%; IL-1B inflam inh: -51*

What do the screens show for `Cc1ccc(C2=NN(CC(=O)NC(C)c3ccccc3)C(=O)CC2)cc1` (stereo not given)?
KB-3-1 cytotox: inactive; KB-V1 cytotox: inactive

How did BrC(=C\c1ccccc1)/C=N/n1cnnc1 do in these assays?
HT1080 IDH1KD tx: 21µM*; KB-3-1 cytotox: inactive; KB-V1 cytotox: inconclusive; HT1080-NT tox: 16µM*; IL-1B inflam inh: -13

Results for CN1CCN(S(=O)(=O)c2ccc(NC(=O)Nc3cccc(Cl)c3)cc2)CC1 ?
HT1080 IDH1KD tx: 18µM*; KB-3-1 cytotox: inactive; KB-V1 cytotox: inactive; HT1080-NT tox: 21µM*; IL-1B inflam inh: -2

Results for CCCOc1ccc(Cn2c(=O)oc3ccc(C)cc32)cc1OC ?
HT1080 IDH1KD tx: -13%; KB-3-1 cytotox: inactive; KB-V1 cytotox: 12µM*; HT1080-NT tox: -13%; IL-1B inflam inh: -2

Results for COc1ccc2[nH]c3nc(SCC(=O)Nc4cccc(NC(C)=O)c4)nnc3c2c1 ?
HT1080 IDH1KD tx: -7%; KB-3-1 cytotox: inactive; KB-V1 cytotox: inconclusive; HT1080-NT tox: -9%; IL-1B inflam inh: -52*

Results for CCOC(=O)C1=C(C)Nc2ccc(C)cc2S1 ?
HT1080 IDH1KD tx: -3%; KB-3-1 cytotox: inactive; KB-V1 cytotox: inactive; HT1080-NT tox: -7%; IL-1B inflam inh: inconclusive

How did COc1ccc(-c2c(-c3cc(OC)cc(OC)c3)n(C)c3ccc(-c4ccc5[nH]ccc5c4)cc23)cc1 do in these assays?
HT1080 IDH1KD tx: 4%; KB-3-1 cytotox: 23µM*; KB-V1 cytotox: inactive; HT1080-NT tox: -2%; IL-1B inflam inh: -14

What do the screens show for `CCOC(=O)CC(=O)CSc1nc2ccccc2c(=O)n1-c1ccc(C(=O)N2CCOCC2)cc1`?
HT1080 IDH1KD tx: -12%; KB-3-1 cytotox: inconclusive; KB-V1 cytotox: inconclusive; HT1080-NT tox: 6%; IL-1B inflam inh: 11

How did Cc1ccc(S(=O)(=O)N2[C@@H](c3ccc(Cl)c(Cl)c3)C(C(=O)O)=C[C@H]2C(C)(C)C)cc1 do in these assays?
HT1080 IDH1KD tx: -12%; KB-3-1 cytotox: inactive; KB-V1 cytotox: inactive; HT1080-NT tox: -5%; IL-1B inflam inh: -9

Results for COc1cc(C2=NOC(C(=O)NCc3cccnc3)C2)cc(OC)c1OC (stereo not given) ?
HT1080 IDH1KD tx: -6%; KB-3-1 cytotox: inconclusive; KB-V1 cytotox: inactive; HT1080-NT tox: -1%; IL-1B inflam inh: -4

How did Cc1ccc(-n2c(-c3ccccc3)c[n+]3c2CCc2ccccc2-3)c(C)c1 do in these assays?
HT1080 IDH1KD tx: inconclusive; KB-3-1 cytotox: 4.6µM*; KB-V1 cytotox: inactive; HT1080-NT tox: 23µM*; IL-1B inflam inh: -99*

Results for Cc1ccccc1NC(=O)c1ccc(Nc2c([N+](=O)[O-])cc([N+](=O)[O-])c3ccccc23)cc1 ?
HT1080 IDH1KD tx: -8%; KB-3-1 cytotox: inactive; KB-V1 cytotox: 16µM*; HT1080-NT tox: -17%; IL-1B inflam inh: inactive

Results for CCCCCCCCC(=O)NC(NC(=S)N1CCOCC1)C(Cl)(Cl)Cl (stereo not given) ?
HT1080 IDH1KD tx: 11µM*; KB-3-1 cytotox: inactive; KB-V1 cytotox: inconclusive; HT1080-NT tox: inconclusive; IL-1B inflam inh: -7

What do the screens show for `O=C1CC(c2ccsc2)c2ccc3ccccc3c2N1` (stereo not given)?
HT1080 IDH1KD tx: -16%; KB-3-1 cytotox: inconclusive; KB-V1 cytotox: inactive; HT1080-NT tox: -16%; IL-1B inflam inh: 21

How did COc1ccc(CNc2oc(/C=C/c3cccc(OC)c3)nc2C#N)cc1 do in these assays?
KB-3-1 cytotox: inactive; KB-V1 cytotox: inactive

How did FC(F)(F)c1ccc(N2CCN(c3cc(-c4ccccc4)nc4ncnn34)CC2)nc1 do in these assays?
HT1080 IDH1KD tx: 0%; KB-3-1 cytotox: inactive; KB-V1 cytotox: inconclusive; HT1080-NT tox: -10%; IL-1B inflam inh: -61*

Results for O=C(Nc1ccccc1F)c1ccc(C(=O)c2ccccc2)cc1 ?
HT1080 IDH1KD tx: 16%; KB-3-1 cytotox: inactive; KB-V1 cytotox: inconclusive; HT1080-NT tox: 5%; IL-1B inflam inh: inactive

How did COc1ccccc1NS(=O)(=O)c1cccc(C(=O)OCC(=O)NC2CC2)c1 do in these assays?
HT1080 IDH1KD tx: 2%; KB-3-1 cytotox: inactive; KB-V1 cytotox: inactive; HT1080-NT tox: 0%; IL-1B inflam inh: 9

How did Cc1cccc(Sc2c([N+](=O)[O-])ncn2C)n1 do in these assays?
HT1080 IDH1KD tx: 2%; KB-3-1 cytotox: inactive; KB-V1 cytotox: inactive; HT1080-NT tox: -1%; IL-1B inflam inh: 0

What do the screens show for `Cn1nc(C(=O)NC(C)(C)C)c2ccccc21`?
HT1080 IDH1KD tx: -3%; KB-3-1 cytotox: inactive; KB-V1 cytotox: inactive; HT1080-NT tox: 0%; IL-1B inflam inh: 0

Results for CC1=Nc2ccccc2/C1=C/c1sc(=N)n(-c2nccs2)c1O ?
HT1080 IDH1KD tx: inconclusive; KB-3-1 cytotox: 7.3µM*; KB-V1 cytotox: inactive; HT1080-NT tox: -24%; IL-1B inflam inh: 13

Results for Cc1ccc(C(=O)O/N=C(\N)c2ccccn2)cc1 ?
HT1080 IDH1KD tx: inconclusive; KB-3-1 cytotox: inactive; KB-V1 cytotox: inactive; HT1080-NT tox: 15µM*; IL-1B inflam inh: -23

What do the screens show for `CN(C)c1ccc(NC(=S)NC23CC4CC(CC(C4)C2)C3)cc1`?
HT1080 IDH1KD tx: 0%; KB-3-1 cytotox: inactive; KB-V1 cytotox: inactive; HT1080-NT tox: 3%; IL-1B inflam inh: 21

Screens deposited in PubChem by National Center for Advancing Translational Sciences (NCATS).
